Assay results from the supplement of paper PMC10849652.
About 7,900 targets were measured; listed, in parts, are those with a hit and a random draw of the rest. About 0.6% of all pairs of compound and target were hits.

Experiments:
Test in all cases: log2 fold change, soluble protein after heating vs DMSO (PISA); higher = thermal stabilisation; K562 cells, 10 uM, 30 min; active = over 0.2 and 3.5 SD of the protein, either way, in both replicates (recomputed)
[1] = compound: COC1=CC=C(C=C1)CN2C=CC3=C2C=C(C=C3)C(=O)NO
Procedure, shortened: (§1)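 Quantification of soluble protein used TMTpro 16plex LC-MS/MS, with channel sums equalised. Samples were the supernatant after 21,000xg for 90 min of pooled aliquots from K562 cells (2×10^6 cells/mL) treated with 10 μM compound for 30 min, heated for 3 min over 48°C-58°C, and extracted in PBS with 0.5% NP-40 at 4°C. Values, from duplicates, describe thermal stability against control samples on a log2 fold-change scale.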

filanesib = compound: CON(C)C(=O)N1N=C(c2cc(F)ccc2F)S[C@@]1(CCCN)c1ccccc1 [filanesib]
Procedure, shortened: as §1

zotarolimus = compound: CO[C@H]1C[C@@H]2CC[C@@H](C)[C@@](O)(O2)C(=O)C(=O)N2CCCC[C@H]2C(=O)O[C@H]([C@H](C)C[C@@H]2CC[C@H](n3cnnn3)[C@H](OC)C2)CC(=O)[C@H](C)/C=C(\C)[C@@H](O)[C@@H](OC)C(=O)[C@H](C)C[C@H](C)/C=C/C=C/C=C/1C [zotarolimus]
Procedure, shortened: as §1

idasanutlin = compound: COc1cc(C(=O)O)ccc1NC(=O)[C@@H]1N[C@@H](CC(C)(C)C)[C@](C#N)(c2ccc(Cl)cc2F)[C@H]1c1cccc(Cl)c1F [idasanutlin]
Procedure, shortened: as §1

alisertib = compound: COc1cc(Nc2ncc3c(n2)-c2ccc(Cl)cc2C(c2c(F)cccc2OC)=NC3)ccc1C(=O)O [alisertib]
Procedure, shortened: as §1

[2] = compound: COc1cc2nc(-c3cc(F)ccc3O)nc(N[C@@H]3CNC[C@H]3C(C)(C)O)c2cc1OC
Procedure, shortened: as §1

gefitinib = compound: COc1cc2ncnc(Nc3ccc(F)c(Cl)c3)c2cc1OCCCN1CCOCC1 [gefitinib]
Procedure, shortened: as §1

[3] = compound: COc1cccc2cc(-c3nc([C@H]4CC[C@H](C(=O)O)CC4)n4ncnc(N)c34)[nH]c12
Procedure, shortened: as §1

lapatinib = compound: CS(=O)(=O)CCNCc1ccc(-c2ccc3ncnc(Nc4ccc(OCc5cccc(F)c5)c(Cl)c4)c3c2)o1 [lapatinib]
Procedure, shortened: as §1

pictilisib = compound: CS(=O)(=O)N1CCN(Cc2cc3nc(-c4cccc5[nH]ncc45)nc(N4CCOCC4)c3s2)CC1 [pictilisib]
Procedure, shortened: as §1

Measured: log2 fold change

SLC19A1 (UniProt P41440)
inactive: [1] 0.047 | filanesib -0.164 | zotarolimus -0.106 | idasanutlin 0.023 | alisertib -0.034 | [2] 0.003 | gefitinib 0 | [3] 0.086 | lapatinib -0.066 | pictilisib -0.026

RELA (UniProt Q04206)
UniProt Q04206, sequence (Q04206 whole entry, looked up): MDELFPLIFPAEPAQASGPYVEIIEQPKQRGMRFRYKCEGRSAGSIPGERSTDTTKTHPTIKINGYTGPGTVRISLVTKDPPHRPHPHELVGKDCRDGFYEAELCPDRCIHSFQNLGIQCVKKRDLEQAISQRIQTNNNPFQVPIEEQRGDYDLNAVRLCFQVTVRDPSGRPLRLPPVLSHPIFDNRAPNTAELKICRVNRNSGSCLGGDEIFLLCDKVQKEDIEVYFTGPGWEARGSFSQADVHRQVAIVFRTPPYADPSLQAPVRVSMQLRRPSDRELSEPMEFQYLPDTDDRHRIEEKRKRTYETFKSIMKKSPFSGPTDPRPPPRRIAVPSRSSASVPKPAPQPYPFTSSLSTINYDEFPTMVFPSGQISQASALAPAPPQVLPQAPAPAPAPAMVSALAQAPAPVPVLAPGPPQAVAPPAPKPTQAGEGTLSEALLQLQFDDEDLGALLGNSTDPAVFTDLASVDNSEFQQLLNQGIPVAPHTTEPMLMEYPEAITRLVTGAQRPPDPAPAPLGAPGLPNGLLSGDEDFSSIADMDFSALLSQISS
inactive: [1] 0.025 | filanesib -0.002 | zotarolimus 0.024 | idasanutlin -0.039 | alisertib -0.028 | [2] -0.031 | gefitinib 0.023 | [3] 0.005 | lapatinib 0.012 | pictilisib -0.007

RIOK2 (UniProt Q9BVS4)
UniProt Q9BVS4, sequence (Q9BVS4 whole entry, looked up): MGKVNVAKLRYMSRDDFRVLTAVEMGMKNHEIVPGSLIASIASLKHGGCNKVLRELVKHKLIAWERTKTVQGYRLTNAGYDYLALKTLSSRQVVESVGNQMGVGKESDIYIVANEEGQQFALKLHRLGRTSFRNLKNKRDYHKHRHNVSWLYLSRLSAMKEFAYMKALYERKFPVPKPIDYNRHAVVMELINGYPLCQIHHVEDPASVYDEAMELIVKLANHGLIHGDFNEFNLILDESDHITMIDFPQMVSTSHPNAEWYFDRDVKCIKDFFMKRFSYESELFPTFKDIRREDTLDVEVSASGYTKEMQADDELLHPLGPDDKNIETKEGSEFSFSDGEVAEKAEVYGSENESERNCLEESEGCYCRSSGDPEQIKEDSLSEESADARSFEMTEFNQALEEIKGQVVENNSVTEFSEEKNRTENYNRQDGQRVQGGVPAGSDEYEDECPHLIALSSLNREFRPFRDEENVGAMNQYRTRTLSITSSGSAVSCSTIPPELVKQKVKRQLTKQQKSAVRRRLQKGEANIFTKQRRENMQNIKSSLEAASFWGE
inactive: [1] -0.039 | filanesib 0.064 | zotarolimus -0.017 | idasanutlin 0.01 | alisertib -0.025 | [2] 0.074 | gefitinib -0.101 | [3] -0.057 | lapatinib 0.08 | pictilisib 0.049

RPS4X (UniProt P62701)
inactive: [1] -0.059 | filanesib 0.314 | zotarolimus -0.001 | idasanutlin 0.148 | alisertib -0.099 | [2] -0.038 | gefitinib -0.048 | [3] -0.222 | lapatinib 0.102 | pictilisib -0.155

SCD (UniProt O00767)
inactive: filanesib -0.074 | zotarolimus -0.024 | idasanutlin -0.001 | alisertib 0.014 | [2] -0.054 | gefitinib 0.019 | [3] 0.048 | lapatinib -0.017 | pictilisib -0.053
active: [1] -0.458

RNPS1 (UniProt Q15287)
inactive: [1] 0.062 | filanesib 0.13 | zotarolimus -0.014 | idasanutlin 0.274 | alisertib 0.024 | [2] -0.073 | gefitinib 0.04 | [3] -0.005 | lapatinib 0.075 | pictilisib -0.001

RNASET2 (UniProt O00584)
inactive: [1] 0.012 | filanesib -0.155 | zotarolimus -0.013 | idasanutlin -0.021 | alisertib -0.046 | [2] -0.097 | gefitinib -0.081 | [3] 0.035 | lapatinib -0.028 | pictilisib 0.024

SART3, A0A499FI31
inactive: [1] 0.059 | filanesib -0.036 | zotarolimus 0.054 | idasanutlin -0.044 | alisertib -0.042 | [2] -0.192 | gefitinib -0.019 | [3] -0.019 | lapatinib 0.016 | pictilisib -0.083

RAB5IF isoform 5 (UniProt Q9BUV8)
UniProt Q9BUV8, sequence (Q9BUV8 whole entry, looked up): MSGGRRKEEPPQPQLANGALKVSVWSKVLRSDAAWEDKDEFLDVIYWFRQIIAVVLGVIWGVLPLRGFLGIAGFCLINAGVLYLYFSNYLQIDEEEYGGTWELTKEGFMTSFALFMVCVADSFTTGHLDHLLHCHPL
active: [1] 0.429
inactive: filanesib -0.243 | zotarolimus -0.074 | idasanutlin -0.015 | alisertib -0.081 | [2] -0.021 | gefitinib 0.018 | [3] 0.002 | lapatinib 0.006 | pictilisib 0.006

SEC16A isoform 5 (UniProt O15027)
inactive: [1] 0.079 | filanesib 0.037 | zotarolimus -0.01 | idasanutlin -0.021 | alisertib 0 | [2] 0.007 | gefitinib 0.046 | [3] -0.148 | lapatinib 0.017 | pictilisib -0.003

SIDT2 isoform 2 (UniProt Q8NBJ9)
inactive: [1] -0.062 | filanesib -0.08 | zotarolimus 0.127 | idasanutlin 0.01 | alisertib 0.082 | [2] -0.065 | gefitinib -0.207 | [3] 0.009 | lapatinib 0.004 | pictilisib 0.044

RIPK1 (UniProt Q13546)
UniProt Q13546, sequence (Q13546 whole entry, looked up): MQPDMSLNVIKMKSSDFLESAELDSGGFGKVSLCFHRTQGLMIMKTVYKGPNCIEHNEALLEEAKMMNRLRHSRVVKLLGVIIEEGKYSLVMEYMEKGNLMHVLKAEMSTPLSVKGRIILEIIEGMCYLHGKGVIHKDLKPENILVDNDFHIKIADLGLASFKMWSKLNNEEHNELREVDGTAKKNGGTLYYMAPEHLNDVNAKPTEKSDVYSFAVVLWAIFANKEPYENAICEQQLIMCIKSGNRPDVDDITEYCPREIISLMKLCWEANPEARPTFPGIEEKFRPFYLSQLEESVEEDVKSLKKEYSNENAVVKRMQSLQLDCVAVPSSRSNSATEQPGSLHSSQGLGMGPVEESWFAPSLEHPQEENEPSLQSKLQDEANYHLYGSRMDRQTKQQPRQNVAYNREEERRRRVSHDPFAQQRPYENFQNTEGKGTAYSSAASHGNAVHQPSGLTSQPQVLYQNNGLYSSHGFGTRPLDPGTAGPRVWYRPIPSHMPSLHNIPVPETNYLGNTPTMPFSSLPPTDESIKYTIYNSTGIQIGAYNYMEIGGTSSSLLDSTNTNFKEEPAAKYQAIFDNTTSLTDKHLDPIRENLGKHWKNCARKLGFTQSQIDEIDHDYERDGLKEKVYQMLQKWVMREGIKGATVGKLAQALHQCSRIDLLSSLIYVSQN
inactive: [1] 0 | filanesib 0.049 | zotarolimus 0.098 | idasanutlin 0.022 | alisertib -0.052 | [2] 0.032 | gefitinib 0.043 | [3] -0.214 | lapatinib 0.055 | pictilisib 0.027

SEC23A (UniProt Q15436)
inactive: [1] 0.024 | filanesib 0.013 | zotarolimus 0.025 | idasanutlin -0.026 | alisertib -0.027 | [2] 0.043 | gefitinib 0.007 | [3] 0.01 | lapatinib -0.045 | pictilisib 0.049

RPTOR (UniProt Q8N122)
UniProt Q8N122, sequence (Q8N122 whole entry, looked up): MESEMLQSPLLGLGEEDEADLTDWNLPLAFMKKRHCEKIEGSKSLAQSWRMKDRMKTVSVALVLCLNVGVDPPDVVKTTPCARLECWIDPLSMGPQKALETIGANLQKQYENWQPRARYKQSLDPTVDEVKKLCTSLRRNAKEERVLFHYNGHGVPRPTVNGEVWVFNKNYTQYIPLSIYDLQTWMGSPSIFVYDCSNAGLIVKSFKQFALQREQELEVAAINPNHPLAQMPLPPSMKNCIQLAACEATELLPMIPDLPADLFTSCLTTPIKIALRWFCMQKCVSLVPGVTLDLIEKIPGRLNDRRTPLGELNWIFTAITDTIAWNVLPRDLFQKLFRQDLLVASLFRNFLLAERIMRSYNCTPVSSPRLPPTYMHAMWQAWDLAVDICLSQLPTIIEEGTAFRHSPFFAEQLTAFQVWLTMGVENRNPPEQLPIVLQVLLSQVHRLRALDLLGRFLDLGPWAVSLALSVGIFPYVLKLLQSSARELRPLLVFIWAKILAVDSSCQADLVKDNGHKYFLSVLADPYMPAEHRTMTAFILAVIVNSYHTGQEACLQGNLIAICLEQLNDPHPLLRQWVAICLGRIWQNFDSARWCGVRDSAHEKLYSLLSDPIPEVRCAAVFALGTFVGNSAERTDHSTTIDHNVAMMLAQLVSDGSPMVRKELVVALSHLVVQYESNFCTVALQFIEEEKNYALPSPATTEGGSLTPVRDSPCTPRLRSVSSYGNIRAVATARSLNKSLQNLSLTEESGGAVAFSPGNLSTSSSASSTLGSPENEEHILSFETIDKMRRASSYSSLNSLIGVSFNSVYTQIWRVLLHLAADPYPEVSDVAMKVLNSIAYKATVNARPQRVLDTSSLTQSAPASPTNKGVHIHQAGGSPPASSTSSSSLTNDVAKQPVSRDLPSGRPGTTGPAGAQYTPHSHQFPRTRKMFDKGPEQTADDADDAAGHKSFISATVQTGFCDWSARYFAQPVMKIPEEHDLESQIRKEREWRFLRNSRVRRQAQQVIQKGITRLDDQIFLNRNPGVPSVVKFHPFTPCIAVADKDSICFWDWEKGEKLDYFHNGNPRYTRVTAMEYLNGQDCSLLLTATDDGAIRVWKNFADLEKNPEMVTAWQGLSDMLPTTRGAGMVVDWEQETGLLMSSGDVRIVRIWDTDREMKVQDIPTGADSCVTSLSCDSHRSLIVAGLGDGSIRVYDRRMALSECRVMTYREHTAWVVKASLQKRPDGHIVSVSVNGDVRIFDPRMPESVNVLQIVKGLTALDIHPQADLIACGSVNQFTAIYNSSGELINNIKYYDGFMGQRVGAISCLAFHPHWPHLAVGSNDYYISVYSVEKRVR
inactive: [1] 0.042 | filanesib -0.077 | zotarolimus -0.194 | idasanutlin -0.066 | alisertib -0.054 | [2] -0.056 | gefitinib 0.007 | [3] -0.072 | lapatinib 0.028 | pictilisib -0.022

RPL38 (UniProt P63173)
inactive: [1] -0.109 | filanesib 0 | zotarolimus -0.007 | idasanutlin 0.055 | alisertib -0.064 | [2] 0.061 | gefitinib -0.074 | [3] -0.171 | lapatinib 0.05 | pictilisib -0.053

SERPINA7 (UniProt P05543)
UniProt P05543, sequence (P05543 whole entry, looked up): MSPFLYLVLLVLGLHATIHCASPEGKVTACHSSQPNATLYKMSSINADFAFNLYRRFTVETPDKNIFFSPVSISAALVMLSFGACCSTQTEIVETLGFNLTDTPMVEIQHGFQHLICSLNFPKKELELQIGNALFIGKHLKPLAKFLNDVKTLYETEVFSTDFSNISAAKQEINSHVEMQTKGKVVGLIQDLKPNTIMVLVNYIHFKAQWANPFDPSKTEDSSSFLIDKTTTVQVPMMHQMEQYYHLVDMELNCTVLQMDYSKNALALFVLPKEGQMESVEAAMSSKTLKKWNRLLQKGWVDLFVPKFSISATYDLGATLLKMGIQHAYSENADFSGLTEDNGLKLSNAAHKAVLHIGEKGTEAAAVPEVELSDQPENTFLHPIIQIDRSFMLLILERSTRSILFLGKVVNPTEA
inactive: [1] -0.213 | filanesib 0.251 | zotarolimus -0.206 | idasanutlin 0.071 | alisertib 0.052 | [2] 0.008 | gefitinib -0.157 | [3] 0.381 | lapatinib -0.017 | pictilisib -0.088

SDHAF4 (UniProt Q5VUM1)
UniProt Q5VUM1, sequence (Q5VUM1 whole entry, looked up): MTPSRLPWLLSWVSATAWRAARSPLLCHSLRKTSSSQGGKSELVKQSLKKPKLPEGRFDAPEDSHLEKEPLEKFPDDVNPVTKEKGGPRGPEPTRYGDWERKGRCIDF
inactive: [1] -0.072 | filanesib 0.034 | zotarolimus -0.01 | idasanutlin -0.223 | alisertib -0.073 | [2] -0.026 | gefitinib 0.026 | [3] 0.096 | lapatinib -0.154

RSRC1 (UniProt Q96IZ7)
UniProt Q96IZ7, sequence (Q96IZ7 whole entry, looked up): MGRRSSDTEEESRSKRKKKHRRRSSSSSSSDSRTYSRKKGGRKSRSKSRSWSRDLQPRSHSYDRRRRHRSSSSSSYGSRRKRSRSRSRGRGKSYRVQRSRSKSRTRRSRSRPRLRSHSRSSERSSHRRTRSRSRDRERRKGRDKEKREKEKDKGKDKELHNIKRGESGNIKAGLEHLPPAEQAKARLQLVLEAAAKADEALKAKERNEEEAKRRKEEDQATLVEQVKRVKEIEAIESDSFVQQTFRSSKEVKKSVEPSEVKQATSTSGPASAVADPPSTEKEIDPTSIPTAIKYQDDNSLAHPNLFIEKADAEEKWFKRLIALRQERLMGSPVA
inactive: [1] 0.136 | filanesib -0.003 | zotarolimus 0.033 | idasanutlin -0.004 | alisertib -0.084 | [2] -0.024 | gefitinib 0.024 | [3] 0.001 | lapatinib 0.041 | pictilisib 0.101

RPS12 (UniProt P25398)
inactive: [1] -0.009 | filanesib 0.018 | zotarolimus -0.026 | idasanutlin 0.048 | alisertib -0.17 | [2] -0.057 | gefitinib -0.02 | [3] -0.159 | lapatinib 0.062 | pictilisib -0.033

RABGGTA (UniProt Q92696)
UniProt Q92696, sequence (Q92696 whole entry, looked up): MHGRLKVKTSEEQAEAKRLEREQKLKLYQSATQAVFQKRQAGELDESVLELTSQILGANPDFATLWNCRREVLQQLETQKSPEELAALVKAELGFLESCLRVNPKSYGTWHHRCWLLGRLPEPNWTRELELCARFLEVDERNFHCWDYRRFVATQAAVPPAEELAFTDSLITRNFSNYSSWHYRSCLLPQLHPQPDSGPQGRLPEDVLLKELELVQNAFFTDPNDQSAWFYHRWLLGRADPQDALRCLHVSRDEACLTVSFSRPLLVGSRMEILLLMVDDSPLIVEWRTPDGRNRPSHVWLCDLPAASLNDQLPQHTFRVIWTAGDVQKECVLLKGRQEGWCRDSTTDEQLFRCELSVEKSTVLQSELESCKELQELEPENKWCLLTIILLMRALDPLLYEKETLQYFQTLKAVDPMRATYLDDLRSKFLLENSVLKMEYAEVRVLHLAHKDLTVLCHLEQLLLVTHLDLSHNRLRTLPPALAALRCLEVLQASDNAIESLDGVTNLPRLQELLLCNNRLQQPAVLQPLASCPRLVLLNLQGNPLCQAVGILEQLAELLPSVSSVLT
inactive: [1] 0.019 | filanesib -0.013 | zotarolimus 0.022 | idasanutlin -0.019 | alisertib 0.016 | [2] -0.007 | gefitinib 0.041 | [3] 0.017 | lapatinib 0.002 | pictilisib 0.067

RCOR1 (UniProt Q9UKL0)
inactive: [1] -0.039 | filanesib 0.002 | zotarolimus -0.044 | idasanutlin 0 | alisertib 0.013 | [2] 0.003 | gefitinib -0.002 | [3] 0.015 | lapatinib 0.019 | pictilisib 0.005

RPS21 (UniProt P63220)
inactive: [1] -0.033 | filanesib 0.086 | zotarolimus -0.021 | idasanutlin 0.031 | alisertib -0.069 | [2] 0.04 | gefitinib 0.002 | [3] -0.022 | lapatinib -0.027 | pictilisib -0.01

RCOR3 isoform 3 (UniProt Q9P2K3)
inactive: [1] -0.019 | filanesib 0.084 | zotarolimus -0.011 | idasanutlin -0.046 | alisertib -0.145 | [2] 0.14 | gefitinib 0.013 | [3] 0.011 | lapatinib 0 | pictilisib -0.106

RPA3 (UniProt P35244)
UniProt P35244, sequence (P35244 whole entry, looked up): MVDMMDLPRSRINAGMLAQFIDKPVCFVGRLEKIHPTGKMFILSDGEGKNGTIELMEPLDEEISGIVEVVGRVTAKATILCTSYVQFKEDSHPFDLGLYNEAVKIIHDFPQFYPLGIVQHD
inactive: [1] 0.054 | filanesib -0.038 | zotarolimus 0.056 | idasanutlin -0.064 | alisertib 0.073 | [2] -0.05 | gefitinib -0.01 | [3] -0.048 | lapatinib 0.04 | pictilisib 0.046

SACM1L (UniProt Q9NTJ5)
inactive: [1] 0.044 | filanesib -0.081 | zotarolimus 0.029 | idasanutlin -0.027 | alisertib -0.05 | [2] -0.039 | gefitinib 0.086 | [3] 0.023 | lapatinib 0.028 | pictilisib -0.038

SEC24A (UniProt O95486)
inactive: [1] 0.029 | filanesib -0.083 | zotarolimus 0.033 | idasanutlin -0.087 | alisertib -0.002 | [2] -0.004 | gefitinib -0.028 | [3] -0.016 | lapatinib -0.021 | pictilisib -0.077

SCAMP2 (UniProt H3BUB6)
inactive: [1] -0.27 | filanesib 0.126 | zotarolimus -0.217 | idasanutlin 0.134 | alisertib -0.019 | [2] 0.319 | gefitinib 0.003 | [3] 0.188 | lapatinib -0.329
